In assay [1] the target is Progesterone receptor (Homo sapiens) (UniProt P06401). Description: qHTS assay to identify small molecule agonists of the progesterone receptor (PR) signaling pathway (AID 1346784; calls by dose curve; further: nearly all actives have a fitted effect of over 30% in size). An outline of the steps:
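HEK 293T PR-UAS-bla reporter cells, 2% charcoal-stripped FBS; 6 hr settle at 37C/5% CO2, compound (DMSO) 16 hr, LiveBLAzer B/G FRET substrate 2 hr RT, fluorescence intensity read.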

The nature of assay [2]: qHTS assay to identify small molecule antagonists of the progesterone receptor (PR) signaling pathway - cell viability counter screen (AID 1346798). Further: series mostly up to about 92 µM; nearly all actives have a fitted effect of over 50% in size. Summed up: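 Luminescence readout (CellTiter-Glo, 30 min, RT) of viability in PR-UAS-bla HEK293T cells exposed to compound and R5020 agonist for 16 hr at 37C, 5% CO2; run in the same wells as the beta-lactamase reporter read.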

A short description of assay [3]: qHTS assay to identify small molecule agonists of the progesterone receptor (PR) signaling pathway - cell viability counter screen (AID 1346799; calls by dose curve; further: nearly all actives have a fitted effect of over 45% in size; further: potency means the concentration at half of the fitted maximal effect). Summed up: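 HEK293T PR-UAS-bla, 3,000 cells/well, 2% charcoal-stripped FBS; 6 h settle, compound 16 h at 37C/5% CO2; LiveBLAzer 2 h RT, then CellTiter-Glo 30 min RT, luminescence read.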
Assay [4] can be described thus: qHTS assay to identify small molecule agonists of the TGF-beta/Smad signaling pathway - cell viability counter screen (AID 1346829). Further: top concentration of the series differs between compounds; nearly all actives have a fitted effect of over 45% in size. An outline of the steps:
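Here the cytotoxicity of library compounds is measured in SBE-bla HEK 293T cells treated for 5 hr, using CellTiter-Glo added to wells already read for the beta-lactamase reporter.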

The nature of assay [5]: qHTS assay to identify small molecule agonists of the TGF-beta/Smad signaling pathway (AID 1346859; active means well fitted activation curve with a large enough effect in the signal ratio in the repeat runs, not every such curve was filed as active; the % refers to the signal ratio; further: series mostly up to about 77 µM). Summed up: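 Read-out: fluorescence at 460 and 530 nm (405 nm excitation) after a 2 hr room-temperature incubation with beta-lactamase FRET substrate. SBE-bla HEK 293T cells had been treated with test compounds for 5 hr at 37 C.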
The target of assay [6] is Thyrotropin-releasing hormone receptor (Homo sapiens) (UniProt P34981). The assay can be described thus: qHTS assay to identify small molecule antagonists of the thyrotropin-releasing hormone receptor (TRHR) signaling pathway (AID 1346877; active means well fitted inhibition curve with a large enough effect in the repeat runs, not every such curve was filed as active; further: series mostly up to about 51 µM). Summed up: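 Overnight-plated (18 h, 37 °C) HEK293 cells expressing TRHR were dye-loaded 2 h, treated with compound, then stimulated with TRH at 1 nM final. Fluorescence intensity was captured every second for 3 min.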

The target is the same in assay [7]. Description: qHTS assay to identify small molecule agonists of the thyrotropin-releasing hormone receptor (TRHR) signaling pathway (AID 1346891; calls by dose curve;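 further: HEK293 cells expressing TRHR with calcium dye readout; series mostly up to about 58 µM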). Summed up: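 HEK293/TRHR cells, 1500 per well, 18 h 37 °C; Ca dye 2 h 37 °C; pin-tool compound addition (agonist mode); kinetic fluorescence 3 min, 1 s reads; 15 concentrations, triplicate.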
Assay [8] in a line: Human pregnane X receptor (PXR) small molecule agonists, qHTS cell viability counter screen (AID 1346977). Further: nearly all actives have a fitted effect of over 50% in size. Further: potency means the concentration at half of the fitted maximal effect. An outline of the steps: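 Fluorescence read-out (CellTiter-Fluor) of viability in PXR-Luc HepG2 cells, multiplexed with the luciferase agonist read. Compounds in DMSO added after 5hr plating; 24hr total exposure at 37C, 5% CO2.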
Assay [9] is described as follows: Caspase-3/7 induction in HepG2 cells by small molecules, qHTS assay (AID 1346978). Further: nearly all actives have a fitted effect of over 15% in size. Further: potency means the concentration at half of the fitted maximal effect. Summed up:
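Wild-type HepG2 cells (2,000/well) were settled 5 h at 37 C, 5% CO2, then exposed to compounds in DMSO for 17 h. Caspase-3/7 activity was read by luminescence 30 min after adding Caspase-Glo 3/7 reagent at room temperature.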

A short description of assay [10]: Caspase-3/7 induction in CHO-K1 cells by small molecules, qHTS cell viability counter screen (AID 1346979). Further: nearly all actives have a fitted effect of over 35% in size. Further: potency means the concentration at half of the fitted maximal effect. An outline of the steps: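 CHO-K1 wt, 1,500 cells/well; 5hr pre-incubation 37C/5% CO2; compound pin transfer (DMSO); 16hr exposure; CellTiter-Fluor added, 1hr, fluorescence read.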
Assay [11] in a line: Caspase-3/7 induction in CHO-K1 cells by small molecules, qHTS assay (AID 1346980). Further: nearly all actives have a fitted effect of over 15% in size. Further: potency means the concentration at half of the fitted maximal effect. An outline of the steps: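 Wild-type cells were seeded at 1,500 per well and settled 5 hr at 37 C, 5% CO2, then exposed to DMSO-dissolved compounds for 17 hr. Caspase-Glo 3/7 reagent was added, and luminescence was read after 30min at room temperature.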
Assay [12] can be described thus: Caspase-3/7 induction in HepG2 cells by small molecules, qHTS cell viability counter screen (AID 1346981). Further: nearly all actives have a fitted effect of over 30% in size. Further: potency means the concentration at half of the fitted maximal effect. An outline of the steps: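 Treatment of HepG2 cells with DMSO-delivered compounds ran 16 hr at 37 C following a 5-hr pre-incubation of 2,000 cells/well. CellTiter-Fluor fluorescence, read after 1 hr, served as the viability measure in a qHTS format.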
The target of assay [13] is Acetylcholinesterase (Homo sapiens) (UniProt P22303). Description: Acetylcholinesterase (AChE) small molecule antagonists: enzyme-based qHTS assay (AID 1347397; calls by dose curve; further: nearly all actives have a fitted effect of over 55% in size). The settings on record: Potency: AChE enzyme activity inhibition. An outline of the steps: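 Tox21 library chemicals are tested in qHTS format against recombinant human AChE. The enzyme, dispensed at 50 mU/mL, sits with compound for 30 min at room temperature. A DTNB–acetylthiocholine cocktail follows, and colour is read after 10 min.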

Assay [14] concerns the target Progesterone receptor (Homo sapiens) (UniProt P06401). Description: qHTS assay to identify small molecule antagonists of the progesterone receptor (PR) signaling pathway (AID 1346795; active means well fitted inhibition curve with a large enough effect in the signal ratio in the repeat runs, not every such curve was filed as active; the % refers to the signal ratio; further: potency means the concentration at half of the fitted maximal effect). An outline of the steps:
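Beta-lactamase reporter, HEK293T PR-UAS-bla line; 2% charcoal-stripped FBS; 6 hr pre-incubation, 37C/5% CO2. Compound + R5020 1 nM final, 16 hr. LiveBLAzer B/G FRET substrate, 2 hr RT; fluorescence intensity read.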

A short description of assay [15]: qHTS assay to identify small molecule antagonists of the TGF-beta/Smad signaling pathway - cell viability counter screen (AID 1346824). Further: nearly all actives have a fitted effect of over 50% in size. Further: potency means the concentration at half of the fitted maximal effect. An outline of the steps:
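SBE-bla HEK 293T cells were plated overnight at 37 C, then given compounds in DMSO plus TGF-beta1 (added as 0.25 ng/mL solution) for 5 hr. After the bla read, CellTiter-Glo was added to the same wells and luminescence read after 30 min at room temperature.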

The target of assay [16] is Nuclear receptor subfamily 1 group I member 2 (Homo sapiens) (UniProt O75469). The assay can be described thus: Human pregnane X receptor (PXR) small molecule agonists, qHTS assay (AID 1346982). Further: nearly all actives have a fitted effect of over 35% in size. Further: potency means the concentration at half of the fitted maximal effect. An outline of the steps:
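Stable HepG2 line reporting PXR-mediated CYP3A4 expression via luciferase. Treatment: 24 hr with compounds in DMSO at 37 C. Detection: ONE-Glo luminescence.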

Assay [17] concerns the target Acetylcholinesterase (Homo sapiens) (UniProt P22303). Description: Acetylcholinesterase (AChE) small molecule antagonists: colormetric cell-based qHTS assay (AID 1347395; calls by dose curve; further: nearly all actives have a fitted effect of over 30% in size; further: potency means the concentration at half of the fitted maximal effect). Summed up: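 SH-SY5Y cells; cpd 30 min 37 C; + DTNB/acetylthiocholine, 90 min 37 C; colorimetric thiocholine read; qHTS.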
Assay [18] has as its target Nuclear receptor subfamily 1 group I member 2 (Rattus norvegicus) (UniProt Q9R1A7). The assay can be described thus: Rat pregnane X receptor (rPXR) activation by small molecules, qHTS assay (AID 1346983). Further: nearly all actives have a fitted effect of over 20% in size. Particulars: rPXR luciferase reporter cells, One-Glo luminescence, 24 h; max activation: active compounds read high. An outline of the steps: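 Cell-based rPXR luciferase reporter assay, 2,000 cells per well, rested 5hr at 37 C before compound addition in DMSO, then 24 hr at 37 C. One-Glo reagent was added and luminescence read after 30 min at room temperature.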

In assay [19] the target is Nuclear receptor subfamily 1 group I member 2 (Homo sapiens) (UniProt O75469). Description: CYP3A4 induction through human pregnane X receptor (PXR) by small molecules, qHTS assay (AID 1346984). Further: nearly all actives have a fitted effect of over 40% in size. An outline of the steps:
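After 24 h at 37C with compound, DPX-2 cells (HepG2, co-transfected PXR response element and CYP3A4 promoter-luciferase) got 3uM final P450-Glo Luciferin-IPA for 3 h; One-Glo luminescence followed.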

Assay [20] shares this target. Description: Human pregnane X receptor (PXR) activation by small molecules, qHTS assay (AID 1346985). Further: nearly all actives have a fitted effect of over 40% in size. Summed up:
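DPX-2 cells (HepG2 co-transfected with a PXR response element and a CYP3A4-promoter luciferase construct) were seeded at 2,000 per well, rested 5 hr at 37C, then exposed to DMSO-dissolved compounds for 24 hr. Activation was read as luciferase luminescence.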

A number with no mark means an inactive call. Results filed as inconclusive are left out. Active and inactive are the calls of the source. Unless noted, the call rests on the fitted dose curve; in most records, active means well fitted curve in the direction sought with a large enough effect in the repeat runs; inconclusive means weak or mixed curves; inactive means no such curve, though single readings can be large; an effect the other way counts as inactive or inconclusive.
On the % scale 0 is the no-effect control and ±100 the full control effect.

Thyrotropin-releasing hormone receptor (Homo sapiens), sequence (P34981 whole entry, looked up): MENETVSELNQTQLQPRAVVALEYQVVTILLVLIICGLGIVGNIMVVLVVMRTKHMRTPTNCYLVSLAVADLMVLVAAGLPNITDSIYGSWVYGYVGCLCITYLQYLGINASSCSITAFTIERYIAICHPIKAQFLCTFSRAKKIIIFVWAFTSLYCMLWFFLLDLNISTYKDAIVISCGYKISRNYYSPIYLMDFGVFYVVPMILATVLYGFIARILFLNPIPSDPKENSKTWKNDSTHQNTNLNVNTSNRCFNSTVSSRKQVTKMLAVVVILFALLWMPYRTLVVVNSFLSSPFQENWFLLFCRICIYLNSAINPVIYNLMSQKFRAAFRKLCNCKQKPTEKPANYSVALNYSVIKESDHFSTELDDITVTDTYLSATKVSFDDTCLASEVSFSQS
Progesterone receptor (Homo sapiens), sequence (P06401 whole entry, looked up): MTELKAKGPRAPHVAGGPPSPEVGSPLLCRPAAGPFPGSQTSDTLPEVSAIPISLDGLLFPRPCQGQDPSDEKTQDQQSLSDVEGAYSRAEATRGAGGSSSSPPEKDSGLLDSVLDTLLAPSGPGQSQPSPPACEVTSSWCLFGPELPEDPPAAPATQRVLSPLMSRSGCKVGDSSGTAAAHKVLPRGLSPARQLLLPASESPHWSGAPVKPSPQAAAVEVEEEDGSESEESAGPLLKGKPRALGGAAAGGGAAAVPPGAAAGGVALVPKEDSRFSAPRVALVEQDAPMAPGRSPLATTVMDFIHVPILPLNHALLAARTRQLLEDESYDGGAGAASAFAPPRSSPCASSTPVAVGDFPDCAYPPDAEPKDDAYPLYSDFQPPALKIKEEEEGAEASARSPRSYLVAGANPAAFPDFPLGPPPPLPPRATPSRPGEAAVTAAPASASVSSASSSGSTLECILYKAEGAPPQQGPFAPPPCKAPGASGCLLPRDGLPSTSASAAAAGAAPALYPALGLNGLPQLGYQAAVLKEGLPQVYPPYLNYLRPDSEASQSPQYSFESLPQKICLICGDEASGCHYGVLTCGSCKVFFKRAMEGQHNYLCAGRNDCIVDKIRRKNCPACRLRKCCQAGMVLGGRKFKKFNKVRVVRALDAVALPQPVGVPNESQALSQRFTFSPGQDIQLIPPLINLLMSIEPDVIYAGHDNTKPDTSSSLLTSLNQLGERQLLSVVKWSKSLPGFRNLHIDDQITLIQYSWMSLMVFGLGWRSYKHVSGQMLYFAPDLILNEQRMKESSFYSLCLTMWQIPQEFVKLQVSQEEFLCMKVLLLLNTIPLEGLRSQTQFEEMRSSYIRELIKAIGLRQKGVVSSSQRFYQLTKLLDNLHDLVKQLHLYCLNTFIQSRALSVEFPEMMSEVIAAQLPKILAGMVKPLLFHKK
Nuclear receptor subfamily 1 group I member 2 (Homo sapiens), sequence (O75469 whole entry, looked up): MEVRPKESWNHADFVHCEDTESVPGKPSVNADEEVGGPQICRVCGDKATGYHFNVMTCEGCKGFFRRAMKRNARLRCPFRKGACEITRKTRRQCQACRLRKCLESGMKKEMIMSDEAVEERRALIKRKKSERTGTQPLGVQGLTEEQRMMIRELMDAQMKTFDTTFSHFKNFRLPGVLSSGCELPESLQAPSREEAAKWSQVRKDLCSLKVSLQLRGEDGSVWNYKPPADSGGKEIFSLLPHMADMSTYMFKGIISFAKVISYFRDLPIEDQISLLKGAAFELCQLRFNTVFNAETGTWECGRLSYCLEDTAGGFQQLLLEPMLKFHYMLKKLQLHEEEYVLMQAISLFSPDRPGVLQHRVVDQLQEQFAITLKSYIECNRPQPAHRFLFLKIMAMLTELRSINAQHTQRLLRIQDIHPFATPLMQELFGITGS
Acetylcholinesterase (Homo sapiens), sequence (P22303 whole entry, looked up): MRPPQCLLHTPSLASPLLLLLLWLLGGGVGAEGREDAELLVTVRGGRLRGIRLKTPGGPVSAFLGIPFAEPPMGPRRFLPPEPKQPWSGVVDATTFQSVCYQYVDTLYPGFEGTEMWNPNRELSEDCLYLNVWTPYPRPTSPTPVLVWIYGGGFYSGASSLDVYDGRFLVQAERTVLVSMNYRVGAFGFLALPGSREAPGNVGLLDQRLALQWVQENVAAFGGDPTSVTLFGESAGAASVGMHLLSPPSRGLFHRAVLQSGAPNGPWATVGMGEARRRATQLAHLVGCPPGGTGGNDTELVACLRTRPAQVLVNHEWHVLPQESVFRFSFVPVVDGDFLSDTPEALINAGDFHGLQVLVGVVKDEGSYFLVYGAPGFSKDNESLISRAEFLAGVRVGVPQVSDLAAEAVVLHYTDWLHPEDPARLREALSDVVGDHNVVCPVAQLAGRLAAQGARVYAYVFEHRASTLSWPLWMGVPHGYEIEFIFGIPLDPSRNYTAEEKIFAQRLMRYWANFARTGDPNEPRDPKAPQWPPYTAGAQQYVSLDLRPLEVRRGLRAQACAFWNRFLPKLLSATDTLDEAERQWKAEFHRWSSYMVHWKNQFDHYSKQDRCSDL
Nuclear receptor subfamily 1 group I member 2 (Rattus norvegicus), sequence (Q9R1A7 whole entry, looked up): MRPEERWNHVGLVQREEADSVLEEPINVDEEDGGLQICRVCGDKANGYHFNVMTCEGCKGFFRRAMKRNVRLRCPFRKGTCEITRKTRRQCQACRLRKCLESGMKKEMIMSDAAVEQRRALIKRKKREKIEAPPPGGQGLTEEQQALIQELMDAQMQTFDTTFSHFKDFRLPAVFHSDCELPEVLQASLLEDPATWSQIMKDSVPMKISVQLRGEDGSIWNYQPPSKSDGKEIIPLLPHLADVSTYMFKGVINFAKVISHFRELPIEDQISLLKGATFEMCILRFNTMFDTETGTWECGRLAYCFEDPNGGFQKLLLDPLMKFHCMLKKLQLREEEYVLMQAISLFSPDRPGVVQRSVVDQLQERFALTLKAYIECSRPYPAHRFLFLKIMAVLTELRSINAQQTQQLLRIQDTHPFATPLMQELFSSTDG

For `Cc1cc(C)nc(Nc2ccccc2)n1`, the Potency entry in [1], in assay [2], in assay [3], in assay [8], in assay [9] and in assay [10] was “inactive” throughout. Besides, the Potency result in assay [11], in assay [12] and in assay [13] was “inactive” each time. The compound was called inactive in assay [4], in assay [5], in assay [6] and in assay [7].
For `CC(C)CP(=S)(S)CC(C)C`, the Potency result in assay [1], in [15], in [8], in assay [9], in [16] and in assay [17] was “inactive” in each case. In addition, the Potency result in assay [13] was “inactive”. The Potency in assay [14] was 0.486 µM (active); in [10], 48.6 µM (active). The outcome in assay [4], in assay [5], in assay [6] and in [7] was inactive.
As to `BrCCCCCCBr`, the Potency entry in assay [1], in assay [14], in assay [15], in assay [8], in [9] and in assay [10] was “inactive” throughout. Besides, the Potency entry in [11], in assay [12], in [16] and in assay [13] was “inactive” throughout. The result in assay [4], in [5], in assay [6] and in [7] was inactive. Further, the Potency in assay [17] is 63.3 µM (active).
With `COc1cccc2c1cc([N+](=O)[O-])c1c(C(=O)O)cc3c(c12)OCO3`, the Potency result in assay [1], in assay [2], in [15], in assay [17] and in [13] was “inactive” throughout. For the same compound, the compound was called inactive in assay [4], in assay [6] and in assay [7]. Further, the Potency in [8] was 12.2 µM (active); in assay [9], 9.69 µM (active); in assay [10], 21.7 µM (active); in assay [11], 9.69 µM (active); in assay [12], 27.3 µM (active).
As for `CCOP(=S)(OCC)Oc1nc(Cl)n(C(C)C)n1`, the Potency result in assay [14], in assay [2], in assay [15], in [8], in assay [9] and in assay [10] was “inactive” in each case. Further, the Potency entry in assay [11] and in [12] was “inactive” each time. Also, the result in [4], in assay [5], in [6] and in [7] was inactive. Besides, the Potency in assay [16] was 6.86 µM (active).
As to `CC1(C)COP(Oc2ccccc2)OC1`, the Potency result in assay [2], in assay [3], in assay [15], in [9], in assay [10] and in assay [11] was “inactive” each time. Besides, the Potency entry in assay [12], in assay [16], in assay [17] and in assay [13] was “inactive” throughout. Further, the result in assay [4], in assay [5], in assay [6] and in assay [7] was inactive.
In the case of `ClCCCN1CCN(c2cccc(Cl)c2)CC1`, the Potency entry in [2], in assay [15], in assay [8], in [9], in assay [10] and in [11] was “inactive” throughout. The Potency result in assay [12], in assay [16], in assay [17] and in [13] was “inactive” throughout. For the same compound, the Potency in [3] was 1.19 µM (active). The call in assay [4], in assay [5], in [6] and in assay [7] was inactive.
`O=[N+]([O-])c1ccc2c3c(cccc13)CC2`: the Potency in [14] was 24.3 µM (active); in assay [16], 54.5 µM (active). Moreover, the Potency entry in assay [2], in [15], in [8], in [9], in [10] and in [11] was “inactive” each time. In addition, the Potency result in assay [17] and in assay [13] was “inactive” throughout. Moreover, the result in assay [5], in assay [6] and in assay [7] was inactive.
For the compound `C=CCC1=C(C)[C@@H](OC(=O)[C@@H]2[C@@H](C=C(C)C)C2(C)C)CC1=O`, the Potency in [14] is 27.3 µM (active); in assay [15], 49 µM (active); in assay [8], 61.1 µM (active); in assay [10], 43.3 µM (active); in assay [16], 9.69 µM (active). In addition, the outcome in assay [6] and in [7] was inactive. In addition, the Potency entry in [9], in [17] and in assay [13] was “inactive” each time.
With `C#C[C@]1(O)C=C[C@H]2[C@@H]3CCC4=CC(=O)CC[C@@H]4[C@H]3CC[C@@]21CC`, the Potency entry in assay [14], in assay [8], in assay [9], in assay [11], in assay [12] and in [19] was “inactive” each time. Further, the Potency result in [20] and in assay [13] was “inactive” in each case. The call in assay [4], in assay [5], in [6] and in [7] was inactive. Further, the Potency in assay [16] is 29.8 µM (active). Further, the max activation in [18] is -1.56%.

Source of the values: PubChem BioAssay (Tox21).
